Measurements from PubChem BioAssay.
Calls of active or inactive are those of the source.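 The calls were made as follows: active = mean inhibition over 43.08%, the solvent-only control mean plus 3 SD; inactive = the rest.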

Molecular target: Nuclear receptor coactivator 3 (Homo sapiens) (UniProt Q9Y6Q9)
Assay: SRC3 coactivator transcriptional activity inhibitors, confirmation, cell-based, luminescence, quadruplicate (AID 588792);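 also: 0% = DMSO treated cells and 100% = gossypol at 36 µM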
Details: HEK293 GAL4-SRC3 luciferase reporter, at 3.6 µM, stronger effect = higher value

Chain of Nuclear receptor coactivator 3 (Homo sapiens) (Q9Y6Q9 whole entry, looked up): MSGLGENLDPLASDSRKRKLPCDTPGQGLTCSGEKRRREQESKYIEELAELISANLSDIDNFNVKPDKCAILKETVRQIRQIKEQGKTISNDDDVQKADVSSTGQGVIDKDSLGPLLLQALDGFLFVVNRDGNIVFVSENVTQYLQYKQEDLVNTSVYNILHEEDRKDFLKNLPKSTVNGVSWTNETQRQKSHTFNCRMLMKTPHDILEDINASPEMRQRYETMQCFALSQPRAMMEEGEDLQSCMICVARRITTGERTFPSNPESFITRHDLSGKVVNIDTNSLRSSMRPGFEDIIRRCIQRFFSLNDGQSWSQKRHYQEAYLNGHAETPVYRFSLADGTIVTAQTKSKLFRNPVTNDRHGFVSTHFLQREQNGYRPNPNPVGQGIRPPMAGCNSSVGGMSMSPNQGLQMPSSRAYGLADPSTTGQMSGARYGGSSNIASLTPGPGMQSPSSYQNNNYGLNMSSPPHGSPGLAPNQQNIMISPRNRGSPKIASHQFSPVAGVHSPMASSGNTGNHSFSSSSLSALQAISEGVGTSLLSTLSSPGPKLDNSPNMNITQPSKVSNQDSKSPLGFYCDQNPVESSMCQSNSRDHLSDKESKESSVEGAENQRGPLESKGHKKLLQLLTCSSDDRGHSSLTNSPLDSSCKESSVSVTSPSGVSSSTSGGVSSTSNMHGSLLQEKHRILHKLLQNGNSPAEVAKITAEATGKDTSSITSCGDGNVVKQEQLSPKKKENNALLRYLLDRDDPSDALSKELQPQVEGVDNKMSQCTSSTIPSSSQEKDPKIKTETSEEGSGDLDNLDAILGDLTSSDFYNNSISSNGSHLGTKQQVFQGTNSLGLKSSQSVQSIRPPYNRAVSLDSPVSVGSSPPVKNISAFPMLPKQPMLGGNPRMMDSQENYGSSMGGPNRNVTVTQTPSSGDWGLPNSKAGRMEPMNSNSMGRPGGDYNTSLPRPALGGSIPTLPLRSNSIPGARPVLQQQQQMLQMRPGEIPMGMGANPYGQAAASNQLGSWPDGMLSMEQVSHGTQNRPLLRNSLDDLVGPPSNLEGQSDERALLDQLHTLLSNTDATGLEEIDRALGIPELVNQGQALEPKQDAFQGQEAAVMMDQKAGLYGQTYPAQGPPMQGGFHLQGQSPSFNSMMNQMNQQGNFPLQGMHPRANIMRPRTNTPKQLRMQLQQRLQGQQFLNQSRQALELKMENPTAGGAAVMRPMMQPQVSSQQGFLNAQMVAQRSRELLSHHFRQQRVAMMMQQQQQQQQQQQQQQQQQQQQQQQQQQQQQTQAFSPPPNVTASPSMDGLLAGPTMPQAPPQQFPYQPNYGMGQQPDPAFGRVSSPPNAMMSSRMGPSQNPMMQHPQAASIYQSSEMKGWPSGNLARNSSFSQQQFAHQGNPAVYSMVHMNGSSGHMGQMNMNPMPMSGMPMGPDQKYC

inhibition, inactive:
CC(C)(CC(=O)O)CC(=O)Nc1cc(C(F)(F)F)cc(C(F)(F)F)c1 6.02%, COc1ccc(C(C)=O)cc1CSc1nnc(Nc2ccccc2)s1 9.88%, CCOC(=O)c1c(C)sc2c1N(C(=O)CCl)c1cc(Cl)ccc1S2 -14.3%, Cc1ccc(CNC(=O)CCc2ccc(S(=O)(=O)NC3CCCCC3)cc2)cc1 0.11%, COc1ccc(-c2nc3c(c(SCC(=O)N4CCOCC4)n2)Cc2c(CO)cnc(C)c2O3)cc1 5.29%, CC(C)(C)c1csc(Sc2ccc([N+](=O)[O-])cn2)n1 13.1%, CCOCc1c(C(=O)NC2=Nc3ccccc3NC(CC)=C2C(=O)OCC)oc2ccccc12 1.38%, O=C(Nc1ccc(S(=O)(=O)Nc2ccc(F)cc2)cc1)c1ccc(CN2CCOCC2)cc1 7.38%, O=C(C1CCC1)N1CCN(c2ccnc3cc(Cl)ccc23)CC1 17%, Cc1cccc(C)c1-n1c(C)cc(/C=N\NC(=O)CC(=O)NC2CCCCC2)c1C -17.4%, O=C(NCc1ccccc1)c1c(Cl)nc(Cl)c(Cl)c1Cl 42.1%, O=C(COc1ccccc1[N+](=O)[O-])Nc1ccc(N2CCN(C(=O)c3cccs3)CC2)cc1 -7.09%, CCCC(=O)NC(NC(=S)Nc1ccc(N=Nc2ccccc2)cc1)C(Cl)(Cl)Cl (stereo not given) 3.89%, Cc1ccc(NC(=O)C2CCN(c3ncnc4c3nc3n4CCCCC3)CC2)cc1Cl -20.6%, CC(C)NC(=O)N(C)C[C@H]1Oc2ccc(NS(=O)(=O)c3ccc(Cl)cc3)cc2CC(=O)N([C@@H](C)CO)C[C@@H]1C 5.62%, Cc1ccc(OCC(O)CN2CCN(CC(O)COC(C)C)CC2)c(C(C)(C)C)c1 (stereo not given) 8.73%, Cc1ccc(F)cc1NC(=O)C1CCN(c2cnccn2)CC1 -9.49%, NC(=S)N/N=C1\CCOc2ccc(Cl)cc21 34.6%, C#CCOCCOCCOCCNc1nc(N2CCN(C(=O)Cn3cc(CCCN=C(N)N)nn3)CC2)nc(N2CCN(C(=O)[C@H](C)n3cc(CCCN=C(N)N)nn3)CC2)n1 3.42%, COc1ccc(N2CC(C(=O)N/N=C/c3ccccc3)CC2=O)cc1 (stereo not given) 5.28%, O=C(CNc1cccc([N+](=O)[O-])c1)N/N=C/c1ccc([N+](=O)[O-])o1 32.3%, Cc1nc2ccccn2c1-c1ccnn1S(=O)(=O)c1ccc(F)cc1 3.74%, CCCNc1nc(OC(C(F)(F)F)C(F)(F)F)nc(OC(C(F)(F)F)C(F)(F)F)n1 7.26%, Cc1c(Cl)cccc1NC(=O)CCC(=O)N/N=C/c1ccc[nH]1 13.6%

inhibition, active:
COc1cc2c(ccc3cc(OC)c(OC)c(O)c32)cc1O 56.5%
